PubChem BioAssay (NCI)
The panel holds about 83,000 compounds, 20% with a hit somewhere; the sample as a whole holds those more often.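 48-hour exposure, single concentration, 96-well plates; percent growth endpoint where 0 means no net growth. Active: below 10.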 Unmarked numbers belong to inactive results. Active and inactive are the calls of the source.

Experiments:
Test in all cases: NCI-60 one-dose screen, 48 h (100 = growth as untreated, 0 = no growth, -100 = all killed)
Settings in all cases: 10 µM unless noted
[1] = system: NCI-H23 lung
[2] = system: NCI-H226 lung
[3] = system: NCI-H322M lung
[4] = system: HOP-62 NSCLC
[5] = system: NCI-H460 lung
[6] = system: HOP-92 NSCLC
[7] = system: NCI-H522 lung
[8] = system: A549/ATCC NSCLC
[9] = system: 786-0 renal
[10] = system: COLO 205 colon
[11] = system: DU-145 prostate
[12] = system: K-562 leukemia
[13] = system: MALME-3M melanoma
[14] = system: MDA-MB-231 breast
[15] = system: RXF 393 renal
[16] = system: SF-268 CNS
[17] = system: SF-295 CNS
[18] = system: SF-539 CNS
[19] = system: UACC-257 melanoma
[20] = system: M14 melanoma

SMILES	growth [1]	growth [2]	growth [3]	growth [4]	growth [5]	growth [6]	growth [7]	growth [8]	growth [9]	growth [10]	growth [11]	growth [12]	growth [13]	growth [14]	growth [15]	growth [16]	growth [17]	growth [18]	growth [19]	growth [20]
Cn1cc(-c2csc(-c3cn(CCCN4CCCCC4)c4ccccc34)n2)c2cccnc21	84%	52.7%	82.7%	-84% (active)	-58.7% (active)	57.8%	95.2%	-14.4% (active)	-87.1% (active)	-80% (active)	-52.5% (active)	-70% (active)	-78.6% (active)	-81.4% (active)	-78.6% (active)	-25.6% (active)	32%	-88.6% (active)	-80.3% (active)	-80.9% (active)
CC1(C)C(=O)/C(=C\c2ccco2)C[C@]2(C)[C@H]3CC[C@@H]4[C@@H](C(=O)/C=C/c5ccco5)CC[C@@]4(C)[C@]3(C)CC[C@@H]12	92.8%	103%	105%	83.2%	98.7%	17.6%	92.4%	96.9%	119%	-80.2% (active)	75.2%	85.6%	1.28% (active)	56%	101%	78.7%	100%	97.5%	16.8%	23.9%
CC(=O)c1c(C)[nH]c(-c2nc3ccc(N4CCN(C)CC4)cc3[nH]2)c1-c1ccc(N(C)C)cc1	40%	47.4%	40.6%	24.6%	53%	33.1%	42.1%	40.2%	38.7%	7% (active)	63.9%	21.1%	26.7%	36.1%	37.2%	59.4%	43.2%	39.3%	36.4%	34.6%
C=C(C)[C@@H]1CC[C@]2(C(=O)N3CCN(CC)CC3)CC[C@]3(C)[C@H](CC[C@@H]4[C@@](C)(CCC(=O)N5CCN(CC)CC5)[C@H](C(=C)C)CC[C@]43C)[C@@H]12	74.4%	79.6%	89%	88.7%	25.1%	52.2%	77.9%	57.4%	0.392% (active)	61.1%	70.8%	30.4%	43.2%	58.6%	48.8%	76.9%	47.8%	66%	18.6%	35.8%
COc1cc(-c2cc3ncccc3c3nc(N)c4cccnc4c23)cc(OC)c1OC	24.5%	38.7%	44.3%	27.3%	3.55% (active)	41.2%	17.4%	12.7%	12.9%	-15.6% (active)	2.16% (active)	16.3%	50.9%	36.5%	10.9%	29.6%	12.4%	-1.92% (active)	44.3%	4.68% (active)
C=C(C)[C@@H]1CC[C@]2(/C=N/Nc3ccncc3)CC[C@]3(C)[C@H](CC[C@@H]4[C@@]5(C)CCCNC(C)(C)[C@@H]5CC[C@]43C)[C@@H]12	85.9%	87.7%	102%	94.7%	86.6%	55.6%	94.8%	78%	99.8%	42.2%	95.7%	7.55% (active)	80.3%	101%	96.3%	97.2%	99.1%	88.7%	94.7%	79.4%
CCCCC[C@H]1C/C=C2/C(=O)C(Cl)=C[C@@H]2C/C=C\CCCC(=O)O1	-34.5% (active)	-32.7% (active)	-74.2% (active)	-36.7% (active)	-16.6% (active)	-48.9% (active)	-73.1% (active)	-35.6% (active)	-73.4% (active)	-63.1% (active)	-83.1% (active)	2.39% (active)	-35.2% (active)	-10.7% (active)	-90.9% (active)	-37.1% (active)	-35% (active)	-76.7% (active)	-53.3% (active)	-52.8% (active)
COc1cc2c(cc1-c1c(C)noc1C)ncc1nc(C3CCCCC3)n([C@@H](C)COC(F)F)c12	56.8%	55.5%	41.9%	28.6%	53%	27.7%	26.2%	33.2%	42.8%	9.21% (active)	61%	24.2%	72.1%	41%	52.2%	55.6%	45.3%	31.6%	28.2%	34.7%
Cc1cc(Cl)nc(N(CCCNc2ccnc3cc(Cl)ccc23)Cc2ccco2)n1	8.17% (active)	24.1%	42.8%	25.7%	16.7%	-3.26% (active)	13.8%	29.2%	19.5%	-54.5% (active)	46.2%	0.302% (active)	4.4% (active)	22.9%	26.6%	52.5%	20.6%	20.1%	23.3%	-6.17% (active)
O=C1/C(=C\C(Cl)=C/c2ccc([N+](=O)[O-])cc2)SC(=S)N1CCc1ccc(O)cc1	-57.9% (active)	-63.3% (active)	2.21% (active)	12.9%	0.441% (active)	-3.03% (active)	0.0131% (active)	3.64% (active)	-46.4% (active)	-43.8% (active)	5.69% (active)	6.62% (active)	-64.5% (active)	6.88% (active)	-72.5% (active)	9.96% (active)	-31.4% (active)	-75.4% (active)	4.06% (active)	-27.5% (active)
CC1=NN(c2ccc(S(=O)(=O)O)cc2Cl)C(=O)C1	92.5%	101%	112%	90%	103%	91.7%	97.4%	99.7%	97.6%	112%	162%	115%	129%	102%	108%	127%	105%	92.9%	110%	96.1%
C=C(C)[C@@H]1CC[C@]2(C(=O)N3CCCNCC3)CC[C@]3(C)[C@H](CC[C@@H]4[C@@]5(C)CCC(=O)C(C)(C)[C@@H]5CC[C@]43C)[C@@H]12	98.4%	90.7%	102%	92.9%	97.7%	48.4%	101%	86.2%	94.9%	101%	93.6%	78.4%	99.3%	88.7%	81.9%	84.9%	104%	99.9%	98.4%	100%
CCC1C(=O)COC1=O (stereo not given)	95.7%	100%	104%	77.1%	105%	80.6%	77.7%	64.1%	101%	100%	108%	92%	99.3%	-22.4% (active)	122%	101%	97.9%	105%	81.8%	93.2%
CC(C)=CCC[C@](C)(O)[C@H]1CC[C@]2(C)[C@@H]1CC[C@@H]1[C@@]3(C)C/C(=C/c4cccc([N+](=O)[O-])c4)C(=O)C(C)(C)[C@@H]3CC[C@]12C	74.9%	84.5%	103%	97.4%	87.2%	76.6%	90.5%	71%	88%	94%	68.2%	74%	84.5%	88.9%	90.1%	93.2%	103%	96%	97.9%	83%
CN(C)c1cccc2[nH]c(-c3[nH]ncc3Nc3ccnc(N)n3)nc12	-45.1% (active)	-26.6% (active)	-13.6% (active)	-19.6% (active)	-32.7% (active)	-11.3% (active)	-24.6% (active)	-7.09% (active)	-58% (active)	-64% (active)	-5.08% (active)	3.38% (active)	-79% (active)	-18.8% (active)	-86.3% (active)	-25.3% (active)	-41.5% (active)	-83.8% (active)	-65.8% (active)	-79.9% (active)
